Compound activity: PubChem BioAssay, National Center for Advancing Translational Sciences (NCATS)
PGK inhibitor – qHTS Assay to Find Inhibitors of Phosphoglycerate Kinase; Phosphoglycerate kinase, glycosomal (Trypanosoma brucei brucei), P07378; PGK/GAPDH coupled, Kinase-Glo luminescence, 60 min; Potency, µM (series often up to 57.5 µM), inactives show at the top dose activity change, negative = inhibition, actives largely listed as inhibitors; 380,000 tested, 0.043% active; AID 602233, 2012; also: potency is read from the fitted curve at half-maximal effect; nearly all actives have a fitted effect of over 60% in size
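Recombinant glycosomal PGK reaction used 1,3-bisphosphoglycerate generated in-well by GAPDH (100nM final) in 100mM TEA pH 7.6, 5mM MgCl2, 0.01% Tween-20. After 60 minutes at room temperature, ATP was read by Kinase-Glo Plus luminescence end-point.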
TDP1 inh – qHTS Assay for Inhibitors of Tyrosyl-DNA Phosphodiesterase (TDP1). Potency, µM (titrated, usually from 130 µM), inactives show at the highest dose activity change, negative = inhibition, actives largely listed as inhibitors. recombinant TDP1, AlphaScreen DNA substrate cleavage. 350,000 tested, 0.28% active. AID 485290, 2010. Tyrosyl-DNA phosphodiesterase 1 (Homo sapiens), Q9NUW8; also: potency is read from the fitted curve at half-maximal effect; nearly all actives have a fitted effect of over 40% in size
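E. coli-derived human Tdp1, 1 nM final. Cpd preinc 15 min RT; substrate 15 nM final, 5 min RT; AS bead mix 10 ug/ml final, 10 min RT. Signal loss = tyrosine-FITC cleavage. No-enzyme wells = max signal.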
PI4K2A inh – qHTS for small molecular inhibitors of PI4K2A; 420,000 tested, 0.13% active; purified PI4K2A, ADP-Glo luminescence, 1 h; active compounds read low; activity change, negative = inhibition, % at 76.9 µM; in the data active = activity change below about -50%; inconclusive = mostly about -30% to -49%;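 also: -100% = wells without enzyme as full effect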
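In this quantitative HTS, ADP production by PI4K2A was quantified luminescently after 1 h at ambient temperature; 100 microM adenosine served as plate-quality control.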
FEN1 inhibitor – qHTS Assay for the Inhibitors of Human Flap endonuclease 1 (FEN1). 390,000 tested, 0.35% active. Potency, µM (titrated, usually from 114 µM), without a hit: at the highest dose activity change, negative = inhibition, hits mostly inhibitors. Recombinant FEN1 flap cleavage, fluorescence, 15 min. P39748; also: potency is read from the fitted curve at half-maximal effect; nearly all actives have a fitted effect of over 65% in size
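Quantitative HTS format: each compound was titrated, incubated with 10 nM nuclease for 15 min at room temperature, then challenged with flap substrate at 50 nM final. Signal change over 15 min gave concentration–effect curves.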
Tb PFK inh – qHTS Assay to Find Inhibitors of T. brucei phosphofructokinase. ATP-dependent 6-phosphofructokinase (Trypanosoma brucei brucei), O15648. T. brucei PFK, ADP-Glo luminescence. Potency, µM (titrated, usually from 57.5 µM), inactives show at the top dose activity, negative = inhibition, hits mostly inhibitors. 330,000 tested, 0.17% active;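 also: potency is read from the fitted curve at half-maximal effect; 0% = uninhibited 1x PFK enzyme wells and -100% = no-enzyme wells; nearly all actives have a fitted effect of over 60% in size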
Target sequence (O15648 whole entry, looked up): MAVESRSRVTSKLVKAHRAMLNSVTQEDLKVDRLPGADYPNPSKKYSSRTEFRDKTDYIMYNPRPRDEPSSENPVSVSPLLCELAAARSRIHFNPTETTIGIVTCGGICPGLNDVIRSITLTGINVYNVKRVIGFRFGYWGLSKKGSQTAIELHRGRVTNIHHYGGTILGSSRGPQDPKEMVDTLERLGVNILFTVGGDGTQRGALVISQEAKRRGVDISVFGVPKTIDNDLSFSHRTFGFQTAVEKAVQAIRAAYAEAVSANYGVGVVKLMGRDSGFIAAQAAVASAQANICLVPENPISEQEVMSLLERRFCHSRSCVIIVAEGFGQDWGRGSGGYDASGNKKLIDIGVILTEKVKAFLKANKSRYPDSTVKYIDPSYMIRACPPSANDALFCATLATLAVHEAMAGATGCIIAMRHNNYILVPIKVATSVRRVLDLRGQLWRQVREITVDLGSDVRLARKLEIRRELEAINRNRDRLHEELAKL
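1.25 nM PFK with 0.5 mM F6P and 0.1 mM ATP in 0.1 M TEA pH 8.0, 5 mM MgCl2, incubated 45 min at room temperature; ADP measured by ADP-Glo luminescence; compounds titrated up to 57 uM.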
APEX1 inh – qHTS Assay for Inhibitors of the Human Apurinic/apyrimidinic Endonuclease 1 (APE1); DNA repair nuclease/redox regulator APEX1 (Homo sapiens), P27695; recombinant APE1, TAMRA/BHQ-2 abasic DNA cleavage fluorescence; Potency, µM (series often up to 65.8 µM), without a hit: at the highest dose activity change, negative = inhibition, most hits filed as inhibitors; 350,000 tested, 0.35% active; AID 2517, 2012;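 also: potency is read from the fitted curve at half-maximal effect; plate controls were vehicle for no effect and reference inhibitor for full effect; nearly all actives have a fitted effect of over 55% in size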
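Enzyme (0.75 nM final) and test compound are incubated 15 min at room temperature before adding 50 nM quenched THF abasic-site duplex. Cleavage dequenches TAMRA, followed at 525/598 nm over three reads one minute apart.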
The depositor's hits bear a star; i = inactive; ? = inconclusive; · = not tested or not shown; ! = a repeat was not active; [ ] = dose if it differs, or a comment. In the library only some 0.8% were active in any assay of this set; here they are far more common. Unless noted, calls follow the shape of the dose curve; as a rule, active = well fitted curve in the direction sought with a large enough effect; inconclusive = small, poorly fitted or top-dose-only effect, or another doubt; inactive = no such curve, though single readings can be large; an effect the other way counts as inactive or inconclusive. Unless noted, % is scaled to controls: 0 for no effect and ±100 for the full control effect.

SMILES	PGK inhibitor	TDP1 inh	PI4K2A inh	FEN1 inhibitor	Tb PFK inh	APEX1 inh
O=c1[nH]sc2cc(Cl)ccc12	·	·	0	·	·	·
CCCCCCCC/C=C/C(=O)O	·	·	3	·	·	·
Cc1ccc(C(=O)OC(C)C(=O)c2cc(C)c(C)cc2C)o1 (configuration not stated)	-7%	56µM*	-3	-11%	?	?
NC(=S)N=Nc1c(O)cc(O)c2[nH]c(=O)ccc12	?	·	?	13µM*	·	·
CCOC(=O)c1sc(=S)n(-c2ccccc2)c1NC(C)=O	i	·	-3	79µM*	1%	-2%
O=C(O)c1ccc(Nc2nc(-c3cc4ccccc4oc3=O)cs2)cc1O	?	79µM*	7	?	-2%	-7%
C/C(N)=C(/C#N)C(=O)CSc1nnc(Nc2ccccc2)s1	-5%	0%	3	-12%	-2%	-7%
CC(/C=C/c1ccco1)=N/NC(=O)c1ccc(C)nc1	-9%	·	-20	-2%	0%	-4%
O=c1[nH][nH]c2cc(=O)n(-c3cccc(C(F)(F)F)c3)nc12	-14%	9%	-9	4%	3%	?
c1ccc2nc(-c3cc4ccccc4s3)ccc2c1	·	·	·	-17%	·	·
COC(=O)CSc1cc(C)nc2ccc(OC)cc12	-7%	4%	-3	-6%	3%	-2%
O=C(O)/C=C/c1ccc([N+](=O)[O-])o1	16µM*	32µM*	0	-19%	0%	?
O=C1CSC(=S)N1/N=C/c1ccc(O)c(O)c1O	?	?	-13	2.8µM*	?	0.35µM*
O=S(=O)(c1ccc2c(c1)OCCO2)N1CCN(S(=O)(=O)c2ccc(F)cc2F)CC1	·	-20%	·	·	·	·
COc1ccc(OC)c(NC(=O)Nc2cc(NC(=O)Nc3cc(OC)ccc3OC)c(C)nc2C)c1	11%	-5%	0	3%	-1%	6%
CC1CCC2C(=O)N3C(CCC(C)C3c3ccc(-c4ccco4)cc3)C(=O)N2C1c1ccc(-c2ccco2)cc1 (configuration not stated)	·	3.5µM*	·	·	·	4µM*
CC1=C(C(=O)OC(C)C)C(c2ccc(Cl)cc2)n2c(sc(=Cc3ccc(OCC(=O)O)cc3)c2=O)=N1 (configuration not stated)	·	·	-15	·	·	·
Cc1ccc(NC(=O)COCC(=O)Nc2ccc(C)cc2)cc1	-7%	·	-6	-14%	1%	-8%
O=C(O)c1ccc(Cl)c(S(=O)(=O)N(Cc2ccccc2)c2ccccc2)c1	2%	0%	-1	3%	0%	7%
CCNc1nc(NCC)n2c(SCC(=O)Nc3cccc(Cl)c3)nnc2n1	?	·	-1	-4%	-6%	27µM*
Cc1ccc(C(=O)NCc2ccco2)cc1	-10%	3.2µM*	3	-1%	0%	2%
COc1cc2ccccc2cc1C(=O)NC(=S)Nc1cccc(C(=O)O)c1	-18%	·	0	?	3%	?
O=C(C1Cc2ccccc2CN1C(=O)c1ccccc1)N1CCN(c2ccccc2)CC1 (configuration not stated)	-16%	35µM*	-5	1%	-22%	?
COc1cccc(/C=N/Nc2nccnc2Cl)c1O	?	8%	-60*	-9%	-21%	-5%
CNC(=O)c1ccc2nc(-c3ccco3)c(-c3ccco3)nc2c1	·	11µM*	·	6.3µM*	·	·
